Entries with a potency or affinity are not part of this list. Results filed as inconclusive are left out. Active and inactive are the calls of the source.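 Rule for the calls: active = compound lowering the signal whose fitted half-maximal concentration is at most ten times its top tested dose; inconclusive = flat curve with 30 to 70% loss, or poor fit; inactive = the rest.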
Assay: viability loss in Mcl1-dependent HMC-1-8 cells, dose response, selectivity assay for A1 inhibitor project, cell-based, luminescence, dry powder (AID 504415)

C/C1=C/C(=O)O[C@@H]2C[C@@H](CC[C@H](C)/C=C\CC1)O[C@@](O)(C1CSC(=O)N1)C2 (stereo partly specified)
outcome: inactive
